An excerpt weighted towards active compounds, which were near 19% of everything screened.
HT1080NT lethal: qHTS for induction of synthetic lethality in tumor cells producing 2HG: qHTS for the HT-1080-NT fibrosarcoma cell line; HT-1080-NT fibrosarcoma viability, CellTiter-Glo ATP luminescence, 48 h; Potency, µM (series often up to 46.1 µM), hits mostly cytotoxic; 360,000 compounds, 1.6% hits;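 note: NT is the 2HG producing partner of a matched IDH1 knockdown line; nearly all actives have a fitted effect of over 55% in size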
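Luminescent CellTiter-Glo readout after 48 hours of compound exposure at 37 degrees C defined viability of HT-1080-NT cells. Activity was normalized to DMSO wells and cell-free media wells; concentration-response curves were fitted and assigned curve classes.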
HT1080 IDH1KD tx: qHTS for induction of synthetic lethality in tumor cells producing 2HG: qHTS for the HT-1080-IDH1KD cell line; Potency, µM (highest dose often 46.1 µM), actives largely listed as cytotoxic; HT-1080 IDH1 knockdown viability, ATP luminescence, 48 h; 360,000 compounds, 2% hits
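Assay cells: HT-1080 with IDH1 knockdown, 750 per well, RPMI/5% FBS. Exposure: 48 h at 37 °C following 2 h pre-incubation. Read: CellTiter-Glo luminescence; fitted concentration-response, curve class assigned.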
TDP1 cell CPT: qHTS for Inhibitors of human tyrosyl-DNA phosphodiesterase 1 (TDP1): qHTS in cells in presence of CPT; chicken DT40 Tdp1-/-;hTDP1 cells + 20 nM CPT, ATP luminescence, 48 h; 420,000 compounds, 12% hits; Potency, µM (titrated, usually from 46.2 µM), actives largely listed as inhibitors; note: nearly all actives have a fitted effect of over 55% in size
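Chicken DT40 Tdp1-/- cells complemented with human TDP1, 400 cells/well, exposed to compounds plus 20 nM camptothecin for at least 48 h at 37 C; viability read as ATP content by CellTiter-Glo luminescence.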
DT40 TDP1 no CPT: qHTS for Inhibitors of human tyrosyl-DNA phosphodiesterase 1 (TDP1): qHTS in cells in absence of CPT; DT40 Tdp1-/- hTDP1 cells, no CPT, ATP luminescence, 48 h; Potency, µM (series often up to 46.2 µM), usual class: inhibitors; 420,000 compounds, 15% hits; AID 686978, 2013; note: nearly all actives have a fitted effect of over 55% in size
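A cellular qHTS used chicken DT40 cells lacking endogenous Tdp1 but carrying stably transfected human TDP1. Compounds were applied without camptothecin, and cell growth kinetics were judged by ATP-dependent luminescence after ≥48 hr.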
IL1B secr inh: qHTS for Inhibitors of Inflammasome Signaling: IL-1-beta AlphaLISA Primary Screen. 360,000 compounds, 4.7% hits. THP-1 LPS/ATP IL-1B secretion, AlphaLISA, 16 h; hits give low values. activity change, % at 57.5 µM; in the data active = activity change below about -50%; inconclusive = mostly about -30% to -49%
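Secreted IL-1B measured by AlphaLISA bead assay after 16 h compound exposure of THP-1 cells; compounds (final up to 57.5 uM) added 1 h before LPS (250 ng/mL) and ATP (1.25 mM) stimulation; lower signal means less secretion.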
Numbers stand for hits; – = inactive; ? = inconclusive; · = not tested or not shown; [ ] = remark or other dose. Unless noted, calls come from the whole dose curve; as a rule, active = well fitted curve in the direction sought with a large enough effect; inconclusive = small, poorly fitted or top-dose-only effect, or another doubt; inactive = no such curve, though single readings can be large; an effect the other way counts as inactive or inconclusive.

SMILES | HT1080NT lethal | HT1080 IDH1KD tx | TDP1 cell CPT | DT40 TDP1 no CPT | IL1B secr inh
CCCCOC(=O)CSc1nc2c(c(=O)[nH]c(=O)n2C)n1C/C=C(\C)Cl | – | – | ? | 16µM | –
CCc1nc2ccccc2c(C(=O)OCc2nnc(-c3ccccc3)o2)c1C | – | ? | 18µM | ? | –
CCC(=O)N1CCc2cc(S(=O)(=O)CCC(=O)N3CCN(c4cccc(C)c4)C(C)C3)ccc21 (centres undefined) | · | · | 11.6µM | 4.61µM | ·
COc1cccc(/C=C/c2nc(C#N)c(N3CCCCCC3)o2)c1 | · | · | ? | 18µM | ·
COc1ccc(NC(=O)N(C(C)C)C2CCN(C(C)=O)CC2)c(OC)c1 | · | · | – | – | ·
Cc1noc(C)c1-c1ccc(C(=O)NC2CCCCC2)c2occc12 | – | – | 16.4µM | 14.6µM | –
COc1ccc(-n2c(CNC(=O)c3cccc(OC)c3OC)nnc2SC)cc1 | · | · | –[9.04 µM] | – | ·
N#Cc1c(-c2ccccc2)nc(-c2cccnc2)[nH]c1=O | – | – | – | – | –
CC(=O)c1ccc(N2CCN(C(=O)C3CCN(S(=O)(=O)Cc4ccccc4)CC3)CC2)cc1 | – | – | – | ? | –
CC(=O)Nc1ccc(NC(=O)CCc2c(C)nc3c(c(C)nn3-c3ccc(C)cc3)c2C)cc1 | · | · | 15µM | ? | ·
NS(=O)(=O)c1ccc(CCNC(=O)CN2CCN(Cc3cccc4ccccc34)CC2)cc1 | – | – | ? | ? | –
C=C1C(=O)C=C[C@]2(C)C[C@@H]3OC(=O)[C@](C)(O)[C@H]3C[C@@H]12 | ? | ? | 1.8µM | 1.3µM | -110
Cc1ccc(OCCCN2C(=O)C(=O)c3cccc(C)c32)cc1 | – | – | 7.3µM | 15µM | –
O=C(NCCCn1ccnc1)c1ccccc1NS(=O)(=O)c1ccc(F)c(F)c1 | – | ? | 15.8µM | ? | –
Cc1onc(-c2ccccc2Cl)c1C(=O)Nc1nc2ccc(S(C)(=O)=O)cc2s1 | 15µM | ? | 8.2µM | 9.2µM | –
COc1cc(C(=S)N2CCOCC2)ccc1OS(=O)(=O)c1ccc(NC(C)=O)cc1 | – | ? | 18µM | 9.2µM | –
COc1cc(C(=O)Nc2ccc(N3CCN(C(=O)c4ccc(C)cc4)CC3)cc2)cc(OC)c1OC | – | – | 20.6µM | 14.6µM | –
CCOc1ccc(NC(=O)CN(Cc2ccccc2)S(=O)(=O)c2ccc3nc(C)sc3c2)cc1 | · | · | ? | 26µM | ·
O=C(C[N+]12CCCc3cccc(c31)CCC2)c1ccc(Cl)c2ccccc12 | · | · | – | – | ·
CCCCNc1c(-c2cc3ccccc3o2)nc2nc(C)cc(C)n12 | – | – | ? | 23µM | –
FC(F)(F)c1ccccc1-c1nc(N2CCOCC2)c2ccccc2n1 | · | · | – | – | ·
COc1ccc(-c2cc(=O)oc(-c3cccc(C)c3)n2)cc1 | – | – | ? | 18µM | –
CN1CCCN(C(=O)c2ccc(Cl)s2)CC1 | – | – | – | – | –
COc1ccc(C2c3[nH]c4ccccc4c3CCN2CCCn2cccn2)c(C)c1C (centres undefined) | ? | ? | 12µM | 13µM | –
CC(C)(C)OC(=O)NCCCCCc1cn(CC(=O)NCCCCCCCCCCC(=O)N2CCN(C(=O)OC(C)(C)C)CC2)nn1 | – | – | 5.8µM | 6.5µM | –
SMILES | HT1080NT lethal | HT1080 IDH1KD tx | TDP1 cell CPT | DT40 TDP1 no CPT | IL1B secr inh
O=C(/C=C/c1ccccc1)c1cc(Br)ccc(=O)c1O | 18µM | ? | 3.7µM | 4.6µM | -59
CCC(C)NC(=O)C(NS(=O)(=O)c1cccc2nsnc12)c1ccccc1 (centres undefined) | – | – | – | – | –
CCOC(=O)N1CCN(C(=O)CSc2nnc(-c3ccccc3OC)o2)CC1 | – | – | – | – | –
Cc1oc(-c2ccc(F)cc2)nc1CN(Cc1ccccn1)CC1CCCO1 (centres undefined) | – | – | ? | 29µM | –
CCn1c(=O)c2cc(C(=O)NC3CCCCCC3)sc2c2ccccc21 | · | · | 16µM | 16µM | ·
O=C(CN1C(=O)S/C(=C/c2ccc(N3CCOCC3)cc2)C1=O)N1CCOCC1 | – | – | – | – | –
CCOC(=O)c1c(C)[nH]c(CCC(=O)NCc2cccc(C)c2)c1C | · | · | ? | 16.4µM | ·
COc1ccc(OCc2cc(C(=O)NCC(C)(C)N3CCOCC3)no2)c(Cl)c1 | – | – | 23.1µM | 20.6µM | –
COc1ccccc1-c1nc(C#N)c(NCc2ccc(F)cc2)o1 | – | – | – | ? | –
COCCn1c(=N)c(C(=O)NC(C)c2ccccc2)cc2c(=O)n3cc(C)ccc3nc21 (centres undefined) | · | · | – | – | ·
Cc1ccc(S(=O)(=O)n2cc(C=O)c3ccccc32)cc1 | 16µM | 23µM | ? | ? | –
COc1cc(C2NC(C(=O)O)Cc3c2[nH]c2ccccc32)cc(OC)c1OC (centres undefined) | – | – | – | – | –
CC(C)(C)C1CCC(=NNc2nc3ccccc3[nH]2)CC1 (centres undefined) | – | ? | – | ? | –
CCN(c1ccccc1)S(=O)(=O)c1ccc(Cl)c(NC(=O)CN(C)Cc2cccc(F)c2)c1 | – | – | 16.4µM | 18.4µM | –
O=S(=O)(c1ccccc1)c1nc(-c2ccc(F)cc2)oc1NCC1CCCO1 (centres undefined) | – | – | – | ? | –
CCOC(=O)CN(C(=O)c1snc(C(N)=O)c1N)C(C(=O)NCCC(C)C)c1ccc(C)cc1 (centres undefined) | – | – | – | – | –
COc1ccc(C(=O)ON=C2C=C(C)C(=O)C(C)=C2)cc1 | – | – | 13µM | 23µM | ?
CCN(Cc1ccccc1)C(=O)Cc1c[nH]c2ccccc12 | – | – | – | – | –
COc1c(F)c(F)c(C(=O)Nc2ccc(-c3nc4ccccc4[nH]3)cc2)c(F)c1F | – | – | 6.5µM | 4.6µM | –
CC(C)OCCCNC(=O)c1cc2c(-c3ccc(Cl)cc3)nn(C)c2s1 | · | · | ? | 21µM | ·
CCC1CN(CCNC(=O)c2cccc(C(=O)OC)c2)Cc2cc(OC)ccc2O1 (centres undefined) | · | · | –[9.04 µM] | – | ·
NC(=O)c1cc2ccccc2o/c1=N\NC(=O)c1ccc(F)cc1 | – | – | 21µM | 8.2µM | –
CC1CN(c2nn3c(=O)c4ccccc4nc3c3ccccc23)CC(C)O1 (centres undefined) | – | – | 8.2µM | 5.8µM | -63
Cc1ccc(-c2ccc(CN3C(CC(C)C)C(=O)N(Cc4cn(Cc5ccco5)nn4)CCS3(=O)=O)cc2)cc1 (centres undefined) | – | – | – | ? | –
CC1(C(=O)NS(=O)(=O)c2ccc(Br)cc2)CCN1C(=O)c1cccc(F)c1 (centres undefined) | – | – | – | – | –
CCOc1ccc(-n2c(-c3ccc(C)cc3)nc3c(cnn3-c3ccccc3)c2=O)cc1 | · | · | – | ? | ·
COc1ccc(C(=O)COC(=O)C(Cc2c[nH]c3ccccc23)NC(=O)c2ccc(C(C)(C)C)cc2)cc1 (centres undefined) | · | · | 18µM | 13µM | ·
O=C1c2ccccc2C(Nc2cccnc2)N1Cc1ccccc1Cl (centres undefined) | – | – | ? | 21µM | –
Cc1cc(C)cc(C(=O)Nc2ccc(-c3cn4cccnc4n3)cc2)c1 | · | · | ? | 9.2µM | ·
COc1ccc(N2CCN(C(c3ccc4ncccc4c3)c3nnnn3C(C)(C)C)CC2)cc1 (centres undefined) | – | – | – | – | –

Screening results from PubChem.
